Measurements taken from PubChem BioAssay AID743110 (Vanderbilt Specialized Chemistry Center, 2013).
Entries with a potency or affinity are not part of this list. The source made the active and inactive calls.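 How the source made its calls: active means Blocks human M5 receptor in a calcium assay, with half-maximal inhibiting concentration under 10 µM; inactive means the rest.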

Target: Muscarinic acetylcholine receptor M5 (Homo sapiens) (UniProt P08912)
Assay: M5 muscarinic receptor antagonist potency, dose response, cell-based, CHO-K1 hM5, Fluo-4 calcium flux, ACh EC80 (AID 743110)
Settings: series mostly up to 30 µM

Sequence of Muscarinic acetylcholine receptor M5 (Homo sapiens) (P08912 whole entry, looked up): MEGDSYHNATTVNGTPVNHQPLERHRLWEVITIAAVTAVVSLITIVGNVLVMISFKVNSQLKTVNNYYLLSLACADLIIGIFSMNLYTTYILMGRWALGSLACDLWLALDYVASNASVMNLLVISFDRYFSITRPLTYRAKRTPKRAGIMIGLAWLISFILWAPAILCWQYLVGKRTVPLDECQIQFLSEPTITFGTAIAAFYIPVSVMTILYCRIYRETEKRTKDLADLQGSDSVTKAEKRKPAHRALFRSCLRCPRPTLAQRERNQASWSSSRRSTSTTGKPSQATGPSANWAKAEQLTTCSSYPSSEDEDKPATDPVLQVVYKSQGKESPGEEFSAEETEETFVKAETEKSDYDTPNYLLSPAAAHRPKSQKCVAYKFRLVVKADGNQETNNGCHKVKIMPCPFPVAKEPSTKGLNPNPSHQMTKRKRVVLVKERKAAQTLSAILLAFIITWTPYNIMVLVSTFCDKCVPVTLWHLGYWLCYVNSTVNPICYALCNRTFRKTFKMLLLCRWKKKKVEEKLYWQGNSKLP

outcome, inactive:
CC(=O)c1cccc(N(Cc2cc(C(=O)N(C)C(C)c3ccccn3)no2)C(=O)c2ccccc2)c1 (stereo not given)
CC(=O)c1cccc(OCc2cccc(C(=O)N(C)C(C)c3ccccn3)c2)c1 (stereo not given)
CC(c1ccccn1)N(C)C(=O)c1cc(COc2cccc(Br)c2)on1 (stereo not given)
CC(=O)c1cccc(OCc2ccc(C(=O)N(C)C(C)c3ccccn3)cc2)c1 (stereo not given)
CC(=O)c1cccc(OCc2cc(C(=O)NC(C)c3ccccn3)no2)c1 (stereo not given)
